# Screens deposited in PubChem BioAssay by several laboratories.
# A selection: hits, their analogues and other compounds. The true share with any hit is near 3.6%.
# CRFR2-BP antag – antagonists of CRF-binding protein/CRF-R2 receptor complex | HEK293 CRF-R2/CRF-BP, CRF-induced calcium fluorescence | inhibition, % at 11.8 µM | hit rate 0.59% among 350,000;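 active = inhibition of the ligand-induced calcium signal above about 50% at the single tested concentration, limit read from the data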
# FAS-TE inh – FAS thioesterase (human) inhibition; P49327; recombinant FAS-TE, OMFH fluorogenic substrate, fluorescence endpoint; inhibition, % at 15 µM; hit rate 0.67% among 360,000;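 active = compounds whose normalised, plate-corrected inhibition of enzyme fluorescence in the single-dose primary screen is 50% or more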;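 also: 0% = DMSO with enzyme and 100% = substrate without enzyme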
# Myeloid diff MLP – myeloid differentiation induction. calls only at 10 µM. ER-HoxA9 myeloid progenitors, lysozyme-GFP differentiation, flow cytometry. hit rate 1% among 360,000;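 active = normalized GFP-positive differentiation at or above the plate's own cutoff, the solvent-only control mean plus 3 SD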;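 also: cells exposed to compound for four days before flow analysis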
# NadD block – blocks S. aureus nicotinate mononucleotide adenylyltransferase; purified NadD enzyme, colorimetric absorbance read-out; inhibition, % at 20 µM; hit rate 0.78% among 360,000; AID 602399; in the data active = inhibition above about 26%
# CendR NRP1 mod – alters CendR peptide binding to human NRP-1. AID 602438. O14786. inhibition, % at 25 µM. FAM-RPARPAR peptide binding to NRP-1, fluorescence polarization. hit rate 0.85% among 360,000;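 active = inhibition or corrected inhibition above about 18%, plus a signal ratio from 0.5 to 1.5, limit read from the data, passing the limit was not always enough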
# Myeloid diff – compounds promoting myeloid differentiation; shares compounds with Myeloid diff MLP; ER-HoxA9 myeloid progenitors, GFP/Mac1 double-positive flow; calls only; hit rate 2% among 2,300;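 active = share of green or green-and-red cells above 9 and 9% in run 1 or 4 and 3% in run 2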
# GFP autofluor – compound fluorescence in myeloid differentiation counter-screen. shares compounds with Myeloid diff MLP. ER-HoxA9 myeloid progenitors, no estrogen, GFP autofluorescence flow cytometry; vehicle wells 0%, positive control 100%. fluorescence response, % (concentration not given with the values). hit rate 7.4% among 2,300. AID 651707;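 active = over 5% cells positive for green fluorescent reporter, or over 2% positive for both it and APC stain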;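 also: range taken on the double positive population between DMSO and positive control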
# Active calls of the source: *; i = inactive; ? = inconclusive; . = no result shown; + = active, no number.
SMILES,CRFR2-BP antag,FAS-TE inh,Myeloid diff MLP,NadD block,CendR NRP1 mod,Myeloid diff,GFP autofluor
O=C1/C(=C\c2ccco2)CCC/C1=C\c1ccco1,0,1,+,9,16,i,37*
CCCCCCn1c(=O)n2n(c1=O)C[C@]1(OC(=O)Nc3c(C)noc3C)CN(S(=O)(=O)c3ccc(C)cc3)C[C@]1(O)C2,-2,-5,i,1,-5,.,.
CC(C)C[C@H]1CNC(=S)N1C[C@H]1CCCN1C[C@H](Cc1ccc(O)cc1)N1C[C@H](Cc2ccccc2)N(CC2CCCCC2)C1=S,.,-67,i,9,-4,.,.
CCc1ccc(NC2CC(=O)N(c3ccc(OC)cc3OC)C2=O)cc1 (stereo not given),30,7,i,2,-7,i,1
O=C(Nc1ccc(Cc2ccncc2)cc1)C1CCC(N2C(=O)C3C4C=CC(C5CC45)C3C2=O)CC1 (stereo not given),-33,4,+,9,-7,i,1
CC1(Cc2ccc(Cl)cc2)C(=O)Nc2c(Cl)cccc21 (stereo not given),.,6,i,-9,8,.,.
CCCCn1c(SCC(=O)N2CCC(C)CC2)nc2cc(S(N)(=O)=O)ccc21,-1,1,+,-2,7,i,0
C[C@H]1CN([C@@H](C)CO)C(=O)CCCn2nncc2CO[C@H]1CN(C)S(=O)(=O)c1cccs1,-4,-7,i,2,0,.,.
O=C(CSc1nnc(CNC(=O)c2ccco2)o1)Nc1cccc(Cl)c1,-1,-8,+,-1,14,i,0
CC(C)(C)c1ccc2cc(F)cc(F)c2n1,.,-14,i,-6,11,.,.
CCC(/C=C1\Oc2ccc(OC)cc2N1C)=C\c1sc2ccccc2[n+]1CCCS(=O)(=O)[O-],10,-100,i,1,132,i,85*
Cc1ccc2c(c1)CCCN2C(=O)c1ccc2c(c1)OCO2,-15,0,i,3,4,i,0
CCc1nc2ccc(C(=O)NCc3ccc(OC)cc3)cn2c1N(CCC(C)C)CCN(C)C,.,-6,i,-7,12,.,.
CCCCNC(=O)CSc1nc2ccccc2n1S(=O)(=O)c1ccc(Br)cc1,31,0,i,-2,5,.,.
Cc1ccc(N(CC(=O)NCc2ccc(F)cc2)S(=O)(=O)c2c(C)n[nH]c2C)cc1,4,-2,i,-2,-7,.,.
O=c1[nH]c(/C=C2\C=Nc3ccccc32)c(O)n1Cc1ccccc1F,-8,16,i,-5,-14,i,0
Oc1ccc(Br)cc1CNc1cccc2cccnc12,2,18,i,10,-8,.,.
CC(C)(C)S(=O)N1Cc2cn(Cc3ccccc3)c(=O)cc2[C@@H]1CCO (stereo not given in full),6,-7,i,2,0,.,.
C[C@@H]1CN([C@H](C)CO)C(=O)CCCn2nncc2CO[C@H]1CN(C)C(=O)Nc1cccc2ccccc12,-2,-5,i,3,14,.,.
Cc1cc(=O)n2c3ccccc3n(C)c2n1,2,-3,i,-2,-10,.,.
CC12CS(=O)(=O)CC1SC(=S)N2c1ccccn1 (stereo not given),0,-1,+,3,2,i,0
CCc1nc2ccc(C(=O)NCCN3CCNC3=O)cn2c1N(CC)CCOC,.,-5,i,3,20,.,.
Cn1c(N=Nc2ccccc2)nc2ccccc21,20,-11,i,-4,10,i,0
NC(=O)C1CCN(C2=C(NS(=O)(=O)c3ccccc3)C(=O)c3ccccc3C2=O)CC1,5,-3,i,-2,4,.,.
CC1=C(C(=O)Nc2cccc(C(=O)N3CCN(c4cccc(C(F)(F)F)c4)CC3)c2)SCCO1,0,15,i,-3,4,.,.
SMILES,CRFR2-BP antag,FAS-TE inh,Myeloid diff MLP,NadD block,CendR NRP1 mod,Myeloid diff,GFP autofluor
Cn1c(Cc2ccccc2)nnc1SCC(=O)Nc1ccccc1N1CCOCC1,-4,-6,i,1,1,i,0
CC(=O)c1ccc(S(=O)(=O)N2CCN(C(=O)c3ccc(-n4nc(C)c(Cl)c4C)cc3)CC2)cc1,1,32,i,-2,-1,i,0
COc1ccc(S(=O)(=O)N(C)CC(=O)Nc2ccc(F)cc2)cc1,17,1,i,3,-9,i,0
COc1ccc(OC)c(-n2c(O)cnc2Nc2nc(C)cc(C)n2)c1,16,-4,i,4,2,i,0
NS(=O)(=O)c1ccc(NC(=S)NCc2ccccc2Cl)cc1,7,-3,i,-3,-5,i,1
CCN(CC(=O)Nc1ccc(NC(C)=O)cc1)C(=O)Cc1cccc2ccccc12,-2,-3,?,4,5,.,.
O=C(Oc1cccc2cccnc12)c1ccco1,13,-4,i,6,12,.,.
C[C@H](CO)N1C[C@H](C)[C@@H](CN(C)C(=O)Nc2ccc(C(F)(F)F)cc2)Oc2c(NS(=O)(=O)c3cn(C)cn3)cccc2C1=O,1,7,i,1,10,.,.
CC(C)C1C(=O)N(Cc2cn(CCC3OCCCO3)nn2)CCS(=O)(=O)N1Cc1ccc(-c2cccc(CO)c2)cc1 (stereo not given),-22,-7,i,7,-5,i,1
Cc1cc(C(=O)COC(=O)Cc2n[nH]c(=O)c3ccccc23)c(C)n1-c1ccc2c(c1)OCO2,15,-1,+,3,-16,i,1
Cc1ccc(S(=O)(=O)N(C)C)cc1NC(=S)NCCc1ccccn1,8,-2,i,-8,2,i,0
COc1cc(/C=C2\SC(=O)N(CC(=O)Nc3ccccc3F)C2=O)cc(Cl)c1O,-150,-6,i,8,-48,i,0
Cn1c(NCc2cccnc2)nc2cc(-c3cccc(C(=O)NCCO)c3)sc2c1=O,.,-2,+,1,-16,i,1
COc1cccc(Oc2c(C)oc3c(CN4CCCC4)c(O)ccc3c2=O)c1,-2,-6,i,2,9,i,0
COc1ccc(S(=O)(=O)N2CCC(C(=O)Nc3ccc4c(c3)OCCO4)CC2)cc1OC,-7,-3,i,-2,-4,.,.
COc1ccc(Cl)cc1NC(=O)C1CSC(c2ccncc2)=N1 (stereo not given),14,6,+,0,-13,i,0
N#CCc1nc2n(n1)Cc1ccccc1-2,-2,-10,i,2,3,i,0
N#C/C(=C\c1ccc(/C=C(/C#N)c2nn(CCO)c(N)c2C#N)cc1)c1nn(CCO)c(N)c1C#N,2,-10,i,3,-30,i,1
C(=C\c1ccccn1)/c1ccccn1,3,-5,i,5,8,i,0
C/C(=N\NC(=O)c1ccncc1)c1ccc(N2CCOCC2)cc1,1,-2,i,-5,-6,.,.
CC1CC(C)CN(CCCNC(=O)CCC(=O)N2CCOc3ccccc32)C1 (stereo not given),-9,-12,i,0,-3,i,0
Cn1c2ccccc2c(=O)c2ccc(NCc3ccc4c(c3)OCO4)cc21,12,-13,+,9,4,i,2
COc1cccc(C=C(C(C)=O)C(=O)c2ccccc2)c1,.,0,i,5,-2,.,.
